Consider six compounds from PubChem BioAssay (EPA / NIEHS).

By AC50 is commonly meant the concentration giving half of the maximal activity seen.

Read-out in test [1]: Interleukin 2 (IL2), IL2 (gene 3558)
Put plainly: BSK_BT_xIL2: BioMAP Diversity Plus: BT Assay for Interleukin 2 (IL2) Biomarker Activity (AID 2284245). The following applies: primary human B cells with PBMC. In a few lines: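 B cell + PBMC co-culture (human primary), compound added, 24 h incubation; secreted IL-2 measured multiplexed on Luminex xMAP; gain-of-signal fit vs DMSO.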

Read-out in test [2]: Basic fibroblast growth factor (bFGF), FGF2 (gene 2247)
Description: BSK_MyoF_bFGF: BioMAP Diversity Plus: MyoF Assay for Basic fibroblast growth factor (bFGF) Biomarker Activity (AID 2284246). The following applies: primary human lung fibroblasts. The essentials: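 ELISA-measured bFGF level serves as the read-out, taken 24 h after chemical dosing of human lung fibroblasts. Values represent signal gain over the DMSO negative control.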

Read-out in test [3]: Collagen IV, COL4A1 (gene 1282)
Description: BSK_MyoF_CollagenIV: BioMAP Diversity Plus: MyoF Assay for Collagen IV Biomarker Activity (AID 2284247). The conditions noted are these: primary human lung fibroblasts. In a few lines: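 Steps: dose human lung fibroblasts; culture 24 h; quantify Collagen IV by ELISA; fit increase versus DMSO control. Parallel SRB total-protein staining (0.1% SRB after 10% TCA fixation, 560 nm) tracks overt cytotoxicity.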

Read-out in test [4]: Plasminogen activator inhibitor-1 (PAI1), SERPINE1 (gene 5054)
Put plainly: BSK_MyoF_PAI1: BioMAP Diversity Plus: MyoF Assay for Plasminogen activator inhibitor-1 (PAI1) Biomarker Activity (AID 2284256).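 For outcome: PAI-1 read 24 h after compound addition.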 The conditions noted are these: primary human lung fibroblasts. In a few lines: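 Primary human lung fibroblasts treated with chemical for 24 h; PAI-1 levels quantified by ELISA relative to DMSO. Cytotoxicity was assessed in parallel cultures by SRB total-protein staining (0.1% SRB after 10% TCA fixation, 560 nm).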

Read-out in test [5]: Interleukin-8 (IL8), CXCL8 (gene 3576)
Put plainly: BSK_MyoF_IL8: BioMAP Diversity Plus: MyoF Assay for Interleukin-8 (IL8) Biomarker Activity (AID 2284261). The conditions noted are these: primary human lung fibroblasts. In a few lines:
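Human lung fibroblast (MyoF system) cultures dosed for 24 h, then IL-8 measured by ELISA. Response taken relative to DMSO; parallel SRB total-protein staining for cytotoxicity.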

Read-out in the next test: Decorin, DCN (gene 1634)
Description: BSK_MyoF_Decorin: BioMAP Diversity Plus: MyoF Assay for Decorin Biomarker Activity (AID 2284265). The following applies: primary human lung fibroblasts. In a few lines:
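Human lung fibroblast cultures were dosed for 24 h, and decorin was then measured by ELISA. Parallel cultures were stained with sulforhodamine B for total protein as a cytotoxicity check. Gain of signal was fitted relative to DMSO.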

A short description of test [6]: BSK_MyoF_SRB: Viability Assessment in the BioMAP Diversity Plus: MyoF Assay (AID 2284267).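 Note: total protein by SRB absorbance in parallel cultures as cytotoxicity measure.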 The following applies: primary human lung fibroblasts. In a few lines:
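Read-out is SRB absorbance at 560 nm, reflecting total protein in parallel lung fibroblast cultures harvested 24 h after compound addition. Cells were TCA-fixed (10%) and stained with 0.1% SRB; activity is referenced to DMSO.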

Read-out in test [7]: Matrix Metallopeptidase 1 (MMP1), MMP1 (gene 4312)
Put plainly: BSK_MyoF_MMP1: BioMAP Diversity Plus: MyoF Assay for Matrix Metallopeptidase 1 (MMP1) Biomarker Activity (AID 2284268). The conditions noted are these: primary human lung fibroblasts. In a few lines:
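Human lung fibroblast primary cells; MMP1 measured by ELISA 24 h after dosing, fitted in the positive direction relative to DMSO. Parallel SRB staining (0.1%, after 10% TCA fixation, 560 nm) assesses overt cytotoxicity.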

Read-out in test [8]: Monokine induced gamma interferon (MIG), CXCL9 (gene 4283)
Description: BSK_KF3CT_MIG: BioMAP Diversity Plus: KF3CT Assay for Monokine induced gamma interferon (MIG) Biomarker Activity (AID 2284248). The conditions noted are these: primary human keratinocytes with fibroblasts. In a few lines: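 Human keratinocyte–foreskin fibroblast co-culture; MIG measured by ELISA 24 h after chemical dosing, fitted upward versus DMSO. Cytotoxicity was assessed in parallel cultures by SRB total-protein staining read at 560 nm.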

Read-out in test [9]: Collagen I, COL1A1 (gene 1277)
Description: BSK_hDFCGF_CollagenI: BioMAP Diversity Plus: hDFCGF Assay for Collagen I Biomarker Activity (AID 2284250). The following applies: primary human foreskin fibroblasts. The essentials: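 Human skin primary fibroblasts dosed with test chemical, harvested at 24 h, Collagen I quantified by ELISA; parallel SRB staining (0.1% SRB after 10% TCA fixation, 560 nm) tracked cytotoxicity.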

Read-out in test [10]: Interferon-inducible T-cell alpha chemoattractant (ITAC), CXCL11 (gene 6373)
Put plainly: BSK_hDFCGF_ITAC: BioMAP Diversity Plus: hDFCGF Assay for Interferon-inducible T-cell alpha chemoattractant (ITAC) Biomarker Activity (AID 2284251). The following applies: primary human foreskin fibroblasts. The essentials:
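ELISA readout of I-TAC after 24 h chemical exposure; human dermal foreskin fibroblast primary cells. Positive-direction fitting vs DMSO baseline. Parallel SRB total-protein staining (0.1% SRB after 10% TCA fixation, 560 nm) flags cytotoxicity.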

Read-out in test [11]: Plasminogen activator inhibitor-1 (PAI1), SERPINE1 (gene 5054)
Put plainly: BSK_KF3CT_PAI1: BioMAP Diversity Plus: KF3CT Assay for Plasminogen activator inhibitor-1 (PAI1) Biomarker Activity (AID 2284252). The following applies: primary human keratinocytes with fibroblasts. The essentials:
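ELISA read-out of PAI-1 taken 24 h after chemical treatment of a human skin primary co-culture of keratinocytes and foreskin fibroblasts. Increases over DMSO-treated wells defined activity.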

Read-out in test [12]: Interleukin-8 (IL8), CXCL8 (gene 3576)
Description: BSK_KF3CT_IL8: BioMAP Diversity Plus: KF3CT Assay for Interleukin-8 (IL8) Biomarker Activity (AID 2284254). The conditions noted are these: primary human keratinocytes with fibroblasts. The essentials: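 Human keratinocyte/foreskin fibroblast co-culture dosed 24 h; IL-8 measured by ELISA relative to DMSO. Parallel cultures stained with SRB for total protein to flag cytotoxicity.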

Calls of active or inactive are those of the source. Rule for the calls: active = hit-call score of the fitted dose curve at least 0.9, where 1 is the maximum; inactive = score below 0.9.

`CC(C)(C)c1ccccc1OP(=O)(Oc1ccccc1)Oc1ccccc1`: the AC50 in test [1] is 28.2 µM (active); in test [4], 20 µM (active); in test [6] it was 20 µM (active); in test [7], 5.26 µM (active). In addition, the outcome is “inactive” in test [2]; “inactive” in test [3]; “inactive” in test [5]; “inactive” in the test with Decorin, DCN (gene 1634).
`N#Cc1c(-c2ccc(Cl)cc2)[nH]c(C(F)(F)F)c1Br`: the AC50 in test [1] is 10.1 µM (active); in test [4] it was 20 µM (active); in test [5], 0.17 µM (active); in test [6], 0.802 µM (active). Also, the outcome in [2] is “inactive”; in test [3], “inactive”; in the test with Decorin, DCN (gene 1634) it was “inactive”; in test [7] it was “inactive”.
Take `Cc1c([N+](=O)[O-])cc2c(c1[N+](=O)[O-])C(C)(C)CC2(C)C`: the AC50 in test [1] was 20 µM (active); in [3], 5.8 µM (active); in test [7] it was 4.01 µM (active). For the same compound, the outcome is “inactive” in test [2]; “inactive” in test [4]; “inactive” in test [5]; “inactive” with Decorin, DCN (gene 1634); “inactive” in [6].
Consider `CC(Cl)CN(C)C` (stereo not given), for which the outcome in test [1] is “inactive”; in [2] it was “inactive”; in [3], “inactive”; in test [5], “inactive”; in the test with Decorin, DCN (gene 1634), “inactive”; in test [6], “inactive”. Moreover, in test [7], the result was inactive. The AC50 in test [4] was 0.016 µM (active).
As for `COP(=O)(CCC(=O)NCO)OC`, the result in [8], in test [9], in test [10], in test [11] and in [12] was inactive.
Take `CCCCC(CC)COP(=O)(Oc1ccccc1)Oc1ccccc1` (stereo not given): the AC50 in [1] was 20 µM (active); in [2], 12.3 µM (active); in test [3] it was 3.97 µM (active); in test [4], 16 µM (active); in [5], 0.145 µM (active); with Decorin, DCN (gene 1634), 5.87 µM (active). Further, the AC50 in [6] was 8.43 µM (active); in test [7] it was 5.32 µM (active).
